Assay results reported in PubChem BioAssay (NCI).
Where “and” joins values, the source holds several entries; their conditions need not be identical. Equal entries are not always repeated. About 79,000 compounds went through this panel and 15% of them were active in at least one assay; those are over-represented in the sample as a whole. Rule as the data show it: active = growth inhibition above about 70%; inactive = the rest. Where a SMILES comes first, the peptide text is derived from it. [ ]: non-standard residue; d: D form. The star is where a group is joined. ξ: configuration not given here. ξNMe2Val = CC(C)C(C(=O)*)N(C)C; NMeV = CN[CH](C(=O)O)C(C)C; NHBn = c1ccc(CN*)cc1

Tests used:
[1] = NCI Yeast Anticancer Drug Screen. Data for the rad50 strain (AID 155);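 also: 0% = growth of vehicle-only cultures of the same strain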; settings: S. cerevisiae rad50 strain growth inhibition; at 50.0 µM; hits give high values
How it was run: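 A DNA repair-deficient yeast mutant serves as the test organism; compound-induced growth inhibition is calculated against vehicle-treated cells.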

[2] = NCI Yeast Anticancer Drug Screen. Data for the mec2-1 strain (AID 157); settings: S. cerevisiae mec2-1 strain, at 50.0 µM, hits give high values
How it was run: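 Each compound was tested on mec2-1 yeast, a strain altered in DNA damage repair or cell cycle control. Growth inhibition is reported relative to vehicle.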

[3] = NCI Yeast Anticancer Drug Screen. Data for the sgs1 mgt1 strain (AID 161);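 also: 0% = growth of cultures given vehicle only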; settings: S. cerevisiae sgs1 mgt1 strain, at 50.0 µM, hits give high values
How it was run: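 Mutant yeast exposed to compound; growth scored against vehicle-only wells.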

[4] = NCI Yeast Anticancer Drug Screen. Data for the cln2 rad14 strain (AID 165);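 also: 0% = growth equal to vehicle treated cultures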; settings: S. cerevisiae cln2 rad14 strain, at 50.0 µM, hits give high values
How it was run: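 Test compounds were added to cln2 rad14 yeast cultures; inhibition of growth was then determined by comparison with vehicle treatment.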

[5] = NCI Yeast Anticancer Drug Screen. Data for the bub3 strain (AID 167); settings: S. cerevisiae bub3 mutant strain, at 50.0 µM, hits give high values
How it was run: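 Inhibition values come from growth of compound-treated mutant yeast normalised to vehicle-treated controls.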

[6] = NCI Yeast Anticancer Drug Screen. Data for the mlh1 rad18 strain (AID 175); settings: S. cerevisiae mlh1 rad18 strain growth inhibition; at 50.0 µM; hits give high values
How it was run: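 Inhibition values reflect reduced growth of mutant yeast versus vehicle-treated controls following compound exposure; the mutations affect DNA damage repair.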

Measured: growth inhibition

CC(C)(C)c1ccc(OP(=O)(Oc2ccccc2)Oc2ccccc2)cc1
inactive: [1] 15.9% | [2] 0.05% | [3] -8.15% | [4] -30.9% | [5] 24.1% | [6] 33.9%

CC1CCC(OC(=O)CCl)CC1 (configuration not stated)
inactive: [1] 18.1% | [2] 19.4% | [3] 13.3% | [4] 7.45% | [5] 8.95% | [6] -8.75%

COc1ccc(CC(N)C(=O)O)cc1N(CCCl)CCCl (configuration not stated)
inactive: [1] -0.2% and -0.5% | [2] -0.55% and -7.45% | [3] -11.2% and -6.65% | [4] -6.55% and -9.85% | [5] 2.25% and 7.75% | [6] -9.25% and -7.2%

CC(C)C(NC(=O)C(C(C)C)N(C)C)C(=O)N(C)C(C(=O)N1CCCC1C(=O)N1CCCC1C(=O)NCc1ccccc1)C(C)C (configuration not stated) (ξNMe2Val-V[NMeV]PP-NHBn; configuration not given here)
inactive: [1] -18.3% | [2] -17.7% | [3] -22.9% | [4] 12% | [5] 3.55% | [6] -47%

CC[C@H]1CN2CCc3c([nH]c4ccccc34)[C@@H]2C[C@@H]1/C(=C/OC)C(=O)OC (tested in a mixture with another compound)
inactive: [1] -23.2% | [2] -25.6% | [3] -24.6% | [4] 3.6% | [5] -32.9% | [6] -13.9%

CNC(=O)Oc1ccccc1C(N)=O
inactive: [1] 10.4% | [2] -1.8% | [3] -14.8% | [4] -46.8% | [5] -4.55% | [6] 7.3%

CCCCCCCCCCC(O)C1CCC(C(O)CCC(O)C2CCC(CCCCCCC[C@H](O)CC3=C[C@@H](C)OC3=O)O2)O1 (some centres not stated)
inactive: [1] 31.4% | [2] 6.55% | [3] 1.55% | [4] 12.9% | [5] 19.1% | [6] 27.2%

O=C(OCc1nc2ccccn2c1[N+](=O)[O-])N(CCCl)CCCl
inactive: [1] -42.6% | [2] -21.5% | [3] -35.6% | [4] -10.8% | [5] 16.9% | [6] -46%

[Se]=P(N1CCCCC1)(N1CCCCC1)N1CCCCC1
inactive: [1] 21.6% | [2] 2.75% | [3] 6.4% | [4] 6.55% | [5] 11.4% | [6] 10.2%

CC1=C(C)C(=O)C(C)=C(C)C1=O
inactive: [1] 25.2% | [2] 8.7% | [3] -9.6% | [4] -10.7% | [5] 5.15% | [6] 13.2%

CCCCCCOC(=O)C(N)Cc1ccc(OC)c(N(CCCl)CCCl)c1 (configuration not stated)
inactive: [1] 6.5% | [2] 3.65% | [3] -3.55% | [4] 5.7% | [5] -1.6% | [6] -2.7%

COc1ccc(C(=O)Cc2c(C(=O)c3ccccc3)c3ccccc3n2C(=O)c2ccccc2)cc1
inactive: [1] -2.45% | [2] -18.5% | [3] -9.5% | [4] -57.6% | [5] -23.4% | [6] 5.75%

CC(=O)c1ccccc1O
inactive: [1] 10.8% and 2.05% | [2] 11.4% and -10.9% | [3] -53.4% and -0.4% | [4] -13.4% and 2.05% | [5] -16.9% and 3.7% | [6] -29.4% and -4.5%

C/C(=N\N(C)C)C(CN(C)C)C(c1ccccc1)c1c(O)c2ccccc2oc1=O (configuration not stated)
inactive: [1] 16.8% | [2] -18.5% | [3] 13.8% | [4] 1.5% | [5] 37.8% | [6] 18.9%

COC1=N[C@]2(O)C[C@]3(C)[C@@H](O)CC[C@H]3[C@@H]3CCC4=CC(=O)CC[C@]4(C)[C@]32S1
inactive: [1] 7.4% | [2] 10.6% | [3] 2.3% | [4] -22.7% | [5] 33.8% | [6] 3.2%

NC(=O)C(CCN1CCCCC1)(c1ccccc1)c1ccccc1
inactive: [1] -9.6% | [2] -14.9% | [3] 5.65% | [4] -35.4% | [5] -8.8% | [6] -8.25%

O=C(NC(=S)N1CC1)c1ccccc1
inactive: [1] -13.9% | [2] -43.4% | [3] -7% | [4] -7.8% | [5] -26.4% | [6] -36.3%

Nc1nc(N)[nH]c(=O)n1
inactive: [1] -20.1% | [2] -12.5% | [3] -39% | [4] -29.4% | [5] -36.4% | [6] -40%

O=C(Cc1ccccc1)Nc1ccc(Cl)cc1C(=O)c1ccccc1
inactive: [1] 1.95% | [2] 44.2% | [3] 40.1% | [4] -18.3% | [5] 23.1% | [6] 36.7%

NC(N)=N/N=C/C(=N\N=C(N)N)C(O)C(O)C(O)C(O)CO (configuration not stated)
inactive: [1] -10.3% and 44.2% | [2] -20.9% and -3.55% | [3] -16.1% and 31.9% | [4] -22.6% and 15.1% | [5] -3.8% and 7.3% | [6] -22.4% and 15.9%

O=S(=O)(c1ccccc1)N1C2CCCC21 (configuration not stated)
inactive: [1] 14.1% | [2] 2.55% | [3] 7.05% | [4] -2.75% | [5] 7.5% | [6] -21.5%

CC(Cl)[N+](=O)[O-] (configuration not stated)
inactive: [1] 15.4% | [2] -10.2% | [3] 2.55% | [4] 16.9% | [5] 9% | [6] 1.9%

CCC1C2CC3C4N(C)c5ccccc5C45CC(C2C5O)N3C1O (configuration not stated)
inactive: [1] 20.9% and -6.8% and -4.75% | [2] -7.75% and 5.2% and -40.8% | [3] -16.9% and 15.7% and -14.2% | [4] -17.9% and -3.4% and -0.6% | [5] 13.6% and -10.1% and -32.2% | [6] -11.4% and -41% and -23.6%

O=c1nc2n(CCN(CCCl)CCCl)c3cc(Cl)c(Cl)cc3nc-2c(=O)[nH]1
inactive: [1] 38% | [2] -1.65% | [3] 45% | [4] 34.6% | [5] 3.65% | [6] 26.4%

O=C(CC(=O)C(F)(F)F)c1ccco1
inactive: [1] 34% | [2] -25.9% | [3] -19.1% | [4] -49.8% | [5] -16.5% | [6] -8.45%

CNC(=O)Oc1cccc(NC(=O)OC(C)(C)C)c1
inactive: [1] 3.5% | [2] 14.8% | [3] 27.1% | [4] 1.45% | [5] 29.1% | [6] 15.1%

NC(CCOCCP(=O)(O)O)C(=O)O (configuration not stated)
inactive: [1] -51.3% | [2] -36.4% | [3] -44% | [4] -8% | [5] -15.3% | [6] -40.1%

COc1cc[c]([Pb]([c]2ccc(Cl)cc2)([c]2ccc(Cl)cc2)[c]2ccc(OC)cc2)cc1
inactive: [1] -13.4% | [2] -8.95% | [3] -1.1% | [4] -25.7% | [5] -4.25% | [6] 16.2%

O=NNc1cnccn1
inactive: [1] -15.2% and -8.45% | [2] -23.9% and 1.5% | [3] -37.5% and -16.6% | [4] -3.8% and 4.05% | [5] -19% and -18.5% | [6] -8.25% and -21.2%

NC(=O)c1ccc([As](O)O)cc1N
inactive: [1] -0.05% | [2] -4.9% | [3] -12.5% | [4] -4.75% | [5] -11.5% | [6] -9.1%

C/C=C(\CC)C1(CCC)C(=O)NC(=O)NC1=O
inactive: [1] 15.1% and 5.2% | [2] 13.1% and 3% | [3] 5.25% and 22.8% | [4] 17.4% and -7% | [5] 1.35% and -0.4% | [6] 7.75% and -3.65%

CC1=CC(C)=Nc2ccc(C)cc2N1
inactive: [1] -2.65% | [2] -0.6% | [3] -5.95% | [4] -2.65% | [5] -6% | [6] 22.2%

Clc1ccc(C2ON2c2ccccc2)cc1 (configuration not stated) (tested in a mixture with another compound)
inactive: [1] 3.1% | [2] 14.6% | [3] 16.2% | [4] 4.45% | [5] -8.4% | [6] 18.2%

CCCC1(CCS)C(=O)NC(=O)NC1=O
inactive: [1] -12.9% | [2] -33.7% | [3] -13.3% | [4] 5.25% | [5] 2.3% | [6] 9.15%

Cn1c(=O)c2ncnnc2n(C)c1=O
inactive: [1] 31.6% | [2] 22.9% | [3] 27.9% | [4] 0.5% | [5] 36.8% | [6] 45.1%

CCOC(=O)C(=O)C1CCNC1=O (configuration not stated)
inactive: [1] 9.2% | [2] 3.35% | [3] -4.45% | [4] -0.25% | [5] -3.65% | [6] 24.5%

COc1ccc(C(=O)C(CC2C(=O)NC(=O)NC2=O)c2ccc(OC)cc2)cc1 (configuration not stated)
inactive: [1] -7.65% | [2] -8.65% | [3] -22.9% | [4] -17.1% | [5] -19.1% | [6] -19.1%
